According to PubChem BioAssay (Tox21):
Records with an inconclusive call do not appear. Calls of active or inactive are those of the source. Unless noted, calls come from the whole dose curve; as a rule, active = well fitted curve in the direction sought with a large enough effect in the repeat runs; inconclusive = weak or mixed curves; inactive = flat fitted curve, though single readings scatter.

What was measured:
[1] = qHTS assay to test for compound auto fluorescence at 535 nm (green) in HEK293 cells (AID 720680)
[2] = qHTS assay to test for compound auto fluorescence at 460 nm (blue) in HEK293 cell free culture (AID 720681)
Procedure, shortened: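 Blue fluorescence (Ex 405/Em 460 nm, triamterene-equivalent) was read immediately after pin transfer of compound or DMSO into medium (DMEM, 10% FBS) without cells.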

[3] = qHTS assay to test for compound auto fluorescence at 535 nm (green) in HEK293 cell free culture (AID 720682)
Procedure, shortened: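 Green-channel intensity (Ex/Em 485/535 nm) was recorded from compound-treated wells containing only DMEM with 10% FBS. Fluorescein provided the equivalency standard.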

[4] = qHTS assay to test for compound auto fluorescence at 590 nm (red) in HEK293 cell free culture (AID 720683)
Procedure, shortened: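 Red-channel autofluorescence of compounds in culture medium (DMEM, 10% FBS), no cells, measured at 540/590 nm. Rose Bengal sodium is the reference fluorophore for equivalence.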

[5] = qHTS assay to test for compound auto fluorescence at 590 nm (red) in HepG2 cell free culture (AID 720684)
Procedure, shortened: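 Cell-free; medium MEM + 10% FBS; compound or DMSO added by pintool; read Ex 540/Em 590 nm; Rose Bengal sodium as red reference fluorophore.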

[6] = qHTS assay to test for compound auto fluorescence at 460 nm (blue) in HepG2 cell free culture (AID 720685)
Procedure, shortened: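 Cell-free plates of MEM plus 10% FBS received 23 nL compound or DMSO vehicle; blue-channel (405/460 nm) intensity scored against triamterene as reference fluorophore.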

[7] = qHTS assay to test for compound auto fluorescence at 535 nm (green) in HepG2 cell free culture (AID 720686)
[8] = qHTS assay to test for compound auto fluorescence at 460 nm (blue) in HepG2 cells (AID 720687)
Procedure, shortened: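 Blue-channel autofluorescence (Ex/Em 405/460 nm, triamterene-equivalent) was measured after 1 hr compound exposure at 37 C, 5% CO2. Cells were HepG2, plated overnight at 37 C in MEM plus 10% FBS.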

[9] = target: Glucocorticoid receptor (Homo sapiens) (UniProt P04150); test: qHTS assay to identify small molecule agonists of the glucocorticoid receptor (GR) signaling pathway (AID 720691; active = well fitted activation curve with a large enough effect in the signal ratio in the repeat runs, not every such curve was filed as active; the % refers to the signal ratio)
Sequence of Glucocorticoid receptor (Homo sapiens) (P04150 whole entry, looked up): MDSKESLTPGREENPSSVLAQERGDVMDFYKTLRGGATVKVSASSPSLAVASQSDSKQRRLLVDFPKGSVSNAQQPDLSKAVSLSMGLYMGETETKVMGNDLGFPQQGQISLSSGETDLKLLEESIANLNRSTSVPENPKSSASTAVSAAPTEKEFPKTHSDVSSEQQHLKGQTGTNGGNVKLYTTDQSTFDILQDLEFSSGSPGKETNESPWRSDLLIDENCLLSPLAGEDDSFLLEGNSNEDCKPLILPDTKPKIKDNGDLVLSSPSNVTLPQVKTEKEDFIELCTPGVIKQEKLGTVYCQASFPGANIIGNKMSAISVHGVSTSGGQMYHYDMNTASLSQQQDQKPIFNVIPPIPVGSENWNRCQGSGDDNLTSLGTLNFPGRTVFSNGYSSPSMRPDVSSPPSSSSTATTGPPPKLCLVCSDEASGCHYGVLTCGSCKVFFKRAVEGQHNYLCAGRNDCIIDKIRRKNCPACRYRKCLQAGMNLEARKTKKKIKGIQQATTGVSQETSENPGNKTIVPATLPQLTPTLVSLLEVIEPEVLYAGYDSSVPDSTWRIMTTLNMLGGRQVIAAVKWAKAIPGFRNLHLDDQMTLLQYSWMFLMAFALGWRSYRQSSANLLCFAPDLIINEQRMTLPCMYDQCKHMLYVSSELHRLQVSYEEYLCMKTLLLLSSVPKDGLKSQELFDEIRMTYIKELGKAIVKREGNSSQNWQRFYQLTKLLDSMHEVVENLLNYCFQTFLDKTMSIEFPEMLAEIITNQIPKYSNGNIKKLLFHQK
Procedure, shortened: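 HeLa GR-bla reporter line; cells pre-incubated 4 h, compound in DMSO 18 h at 37 C; LiveBLAzer B/G FRET substrate 2 h RT; fluorescence intensity read-out.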

[10] = target: Glucocorticoid receptor (Homo sapiens) (UniProt P04150); test: qHTS assay to identify small molecule antagonists of the glucocorticoid receptor (GR) signaling pathway (AID 720692; active = well fitted inhibition curve with a large enough effect in the signal ratio in the repeat runs, not every such curve was filed as active; the % refers to the signal ratio)
Procedure, shortened: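 Read-out: beta-lactamase FRET substrate fluorescence, 2 h at room temperature, in HeLa cells stably carrying a GRE-driven bla reporter. Compounds were co-incubated with 5 nM dexamethasone agonist (final) for 18 h at 37 C.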
% is set by controls: 0 for no effect and ±100 for the full control effect.

CC(=O)CC(C)C
inactive: outcome [1] | outcome [2] | outcome [3] | outcome [4] | outcome [5] | outcome [6] | outcome [7] | outcome [8] | Potency [9] | Potency [10]

CCCCC/C=C\CCC=O
inactive: outcome [1] | outcome [2] | outcome [3] | outcome [4] | outcome [5] | outcome [6] | outcome [7] | outcome [8] | Potency [9] | Potency [10]

O=C(CCCN1CCC(O)(c2cccc(C(F)(F)F)c2)CC1)c1ccc(F)cc1
inactive: outcome [1] | outcome [2] | outcome [3] | outcome [4] | outcome [5] | outcome [6] | outcome [7] | outcome [8] | Potency [9] | Potency [10]

N#Cc1ccc(C2CCCc3cncn32)cc1 (stereo unspecified)
inactive: outcome [1] | outcome [2] | outcome [3] | outcome [4] | outcome [5] | outcome [6] | outcome [7] | outcome [8] | Potency [9] | Potency [10]

OC1CCCCC1c1ccccc1 (stereo unspecified)
inactive: outcome [1] | outcome [2] | outcome [3] | outcome [4] | outcome [5] | outcome [6] | outcome [7] | outcome [8] | Potency [9] | Potency [10]

OCCOc1ccc(OCCO)cc1
inactive: outcome [1] | outcome [2] | outcome [3] | outcome [4] | outcome [5] | outcome [6] | outcome [7] | outcome [8] | Potency [9] | Potency [10]

Cc1c(NC(C)C)c(=O)n(-c2ccccc2)n1C
inactive: outcome [1] | outcome [2] | outcome [3] | outcome [4] | outcome [5] | outcome [6] | outcome [7] | outcome [8] | Potency [9] | Potency [10]

C1CN(CCOCCN2CCOCC2)CCO1
inactive: outcome [1] | outcome [2] | outcome [3] | outcome [4] | outcome [5] | outcome [6] | outcome [7] | outcome [8] | Potency [9] | Potency [10]

C=CCS(=O)(=O)O
inactive: outcome [1] | outcome [2] | outcome [3] | outcome [4] | outcome [5] | outcome [6] | outcome [7] | outcome [8] | Potency [9]

CC(C)(O)C(=O)c1ccccc1
inactive: outcome [1] | outcome [2] | outcome [3] | outcome [4] | outcome [5] | outcome [6] | outcome [7] | outcome [8] | Potency [9] | Potency [10]

CCC(C)S (stereo unspecified)
inactive: fluorescence, % of fluorescein [1] 0.0934% [at 3.72 µM] | fluorescence, % of fluorescent control [2] 0.0638% [at 3.72 µM] | activity change [3] -0.0524% [at 3.72 µM] | fluorescence, % of fluorescent control [4] -0.0589% [at 3.72 µM] | fluorescence, % of Rose Bengal [5] -0.203% [at 3.72 µM] | fluorescence, % of fluorescent control [6] -0.0422% [at 3.72 µM] | fluorescence, % of fluorescein control [7] 0.0002% [at 3.72 µM] | fluorescence, % of fluorescent control [8] -0.0637% [at 3.72 µM] | activation [9] -0.406% [at 3.1 µM] | activity change, negative = inhibition [10] 1.31% [at 3.15 µM]

CO[C@]12C[C@@H](COC(=O)c3cncc(Br)c3)CN(C)[C@@H]1Cc1cn(C)c3cccc2c13
inactive: outcome [1] | outcome [2] | outcome [3] | outcome [4] | outcome [5] | outcome [6] | outcome [7] | outcome [8] | Potency [9] | Potency [10]

O=C(O)Cc1ccc(CCNS(=O)(=O)c2ccc(Cl)cc2)cc1
inactive: outcome [1] | outcome [2] | outcome [3] | outcome [4] | outcome [5] | outcome [6] | outcome [7] | outcome [8] | Potency [9] | Potency [10]

CC/C=C\CCOC(C)=O
inactive: outcome [1] | outcome [2] | outcome [3] | outcome [4] | outcome [5] | outcome [6] | outcome [7] | outcome [8] | Potency [9] | Potency [10]

CCSC(=O)N(CC(C)C)CC(C)C
inactive: outcome [1] | outcome [2] | outcome [3] | outcome [4] | outcome [5] | outcome [6] | outcome [7] | outcome [8] | Potency [9] | Potency [10]

CC(=O)Nc1ccc(S(N)(=O)=O)cc1
inactive: outcome [1] | outcome [2] | outcome [3] | outcome [4] | outcome [5] | outcome [6] | outcome [7] | outcome [8] | Potency [9] | Potency [10]

O=C(O)CCCc1ccccc1
inactive: outcome [1] | outcome [2] | outcome [3] | outcome [4] | outcome [5] | outcome [6] | outcome [7] | outcome [8] | Potency [9] | Potency [10]

COc1ccccc1OCC(O)CN1CCN(CC(=O)Nc2c(C)cccc2C)CC1 (stereo unspecified)
inactive: outcome [1] | outcome [2] | outcome [3] | outcome [4] | outcome [5] | outcome [6] | outcome [7] | outcome [8] | Potency [9] | Potency [10]

Oc1ccc(C2CNCCc3c2cc(O)c(O)c3Cl)cc1 (stereo unspecified)
inactive: outcome [1] | outcome [2] | outcome [3] | outcome [4] | outcome [5] | outcome [6] | outcome [7] | outcome [8] | Potency [9] | Potency [10]

CCCCCCCCCCCC
inactive: outcome [1] | outcome [2] | outcome [3] | outcome [4] | outcome [5] | outcome [6] | outcome [7] | outcome [8] | Potency [9] | Potency [10]

Cc1ccc(Cl)cc1Cl
inactive: outcome [1] | outcome [2] | outcome [3] | outcome [4] | outcome [5] | outcome [6] | outcome [7] | outcome [8] | Potency [9] | Potency [10]

Nc1c[n+](N2CCOCC2)no1
inactive: outcome [1] | outcome [2] | outcome [3] | outcome [4] | outcome [5] | outcome [6] | outcome [7] | outcome [8] | Potency [9] | Potency [10]

CCO[Si](CCC1CCC2OC2C1)(OCC)OCC (stereo unspecified)
inactive: outcome [1] | outcome [2] | outcome [3] | outcome [4] | outcome [5] | outcome [6] | outcome [7] | outcome [8] | Potency [9] | Potency [10]

N=C(N)c1ccc2cc(OC(=O)c3ccc(N=C(N)N)cc3)ccc2c1
inactive: outcome [1] | outcome [2] | outcome [3] | outcome [4] | outcome [6] | outcome [7] | outcome [8]
